Hits are enriched below; roughly 7.9% of the tested compounds scored in any of these assays.
HCMV antiviral – inhibitors of human cytomegalovirus; HFF cells, HCMV-luciferase reporter, 72 h; active compounds read low; activity change, negative = inhibition, % at 57.5 µM; 4.5% of 410,000 active; in the data active = activity change below about -60%; inconclusive = no clear call, values can overlap the other calls; inactive = above about -39%
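Inhibition of viral replication was scored as loss of reporter luminescence in HFFs infected with HCMV-luciferase (MOI 1 PFU/cell) for 72 h; compounds tested at 2 doses, normalized to buffer and Salinomycin controls.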
FMDV antiviral – blocks foot and mouth disease virus; FMDV antiviral cell-based qHTS; Potency, µM (highest dose often 57.9 µM), for inactives: at the top dose activity change, negative = inhibition, usual class: inhibitors; 1.2% of 410,000 active; calls by dose curve; tested in HEK293T cells; also: read-out not given here; potency is read from the fitted curve at half-maximal effect; nearly all actives have a fitted effect of over 45% in size
Lassa entry inh – inhibitors of Lassa virus binding or cell entry; Lassa virus pseudotype entry inhibition, cell reporter; Potency, µM (series often up to 37.9 µM), for the others: at the top dose activity change, negative = inhibition, hits mostly inhibitors; 1.2% of 300,000 active; AID 540256; calls by dose curve; tested in HEK293 cells; also: potency is read from the fitted curve at half-maximal effect; nearly all actives have a fitted effect of over 50% in size
MARV entry inh – inhibitors of Marburg virus binding or cell entry; Marburg virus pseudotyped entry inhibition, cell reporter; Potency, µM (doses to about 37.8 µM), for the others: at the highest dose activity change, negative = inhibition, actives largely listed as inhibitors; 1.8% of 300,000 active; AID 540276; calls by dose curve; tested in HEK293 cells; also: potency is read from the fitted curve at half-maximal effect
HCV inhibitor – HCV inhibition. 3.4% of 340,000 active. Huh7.5.1 HCVcc-Cre infection, luciferase reporter, 44 h. AID 651820. Potency, µM (top dose mostly 41.8 µM), inactives show at the top dose activity change, negative = inhibition, hits mostly inhibitors; active = well fitted inhibition curve with a large enough effect; inconclusive = small, poorly fitted or top-dose-only effect, or another doubt; inactive = no such curve, though single readings can be large or run the other way; also: potency is read from the fitted curve at half-maximal effect
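Antiviral activity was scored by luciferase reporter output from cells infected with HCVcc-Cre (~0.5 moi) in presence of compound, 44 h infection period, cells seeded 1,000/well 4 h prior.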
Numbers without * were called inactive; ? = inconclusive; . = no result shown; + = active, no number; ! = repeats disagree; [ ] = dose if it differs, or a comment. % is scaled to controls: 0 for no effect and ±100 for the full control effect.

SMILES | HCMV antiviral | FMDV antiviral | Lassa entry inh | MARV entry inh | HCV inhibitor
CCOC(=O)c1cc(S(=O)(=O)Nc2cc(F)ccc2C)[nH]n1 | 6 | 26% | 14%[46.1 µM] | . | .
COC(=O)c1cccc(-n2c(CCC(=O)O)ccc2-c2ccc(OC)cc2)c1 | 33 | -23% | -2%[46.1 µM] | ? | .
Cc1c(C(=O)N2CC3CCC2C3)sc2ncnc(NCCc3ccccn3)c12 (stereo not drawn) | . | -9% | . | . | .
Cc1ccnc(Nc2nc(-c3sc(C)nc3C)cs2)c1 | -107* | -9% | 15%[46.1 µM] | 5.6µM* | 8.9µM*
COc1ccc(CNCc2c(C(=O)O)n(Cc3ccc(F)cc3)c3cc(C)ccc23)cc1OC | -68* | -1% | ? | . | .
COCCCNC(=O)c1ccc2c(c1)CCN2S(C)(=O)=O | 35 | 14% | 21% | 15% | -24%
Cc1cccc(C)c1Nc1c(-c2ccccn2)nc2ccccn12 | -97* | -29% | . | . | 10µM*
COc1ccc2c(c1)c(C(=O)O)c(C)n2-c1ccccc1 | 13 | -12% | -13% | 0%[46.1 µM] | ?
Cc1ccc(CNC(=O)CSCc2ccccc2)cc1 | 7 | 28% | 10% | 2% | 6%
CCOC(=O)C1(CCCc2ccccc2)CCN(Cc2cn(CC)nc2C)CC1 | ? | ? | ? | 8.9µM* | 11µM*
O=C(NCCCN1CCOCC1)c1ccc2c(c1)N(Cc1cccc(Cl)c1)C(=O)c1ccccc1S2 | -89* | -21% | -14%[46.1 µM] | . | .
Cc1ccc2c(CNCCc3ccco3)c(C(=O)O)n(Cc3ccc(F)cc3)c2c1 | -109* | -17% | -4%[46.1 µM] | . | .
c1ccc(-c2nnc(-c3ccccn3)s2)nc1 | 7 | -75% | ? | 1.1µM* | 12%
Clc1ccc(Cn2ncc3c(N4CCCCC4)ncnc32)cc1 | -15 | ? | -17% | -21%[46.1 µM] | ?
COc1ccc(-n2c(=O)[nH]cc(C(=O)Nc3ccccc3)c2=O)cc1 | -64* | -7% | . | . | 12%
CC(C)(C)c1ccc(C(=O)Nc2ccccc2NC(=O)c2ccco2)cc1 | -20 | -19% | ? | ? | 13µM*
CCc1ccc(/C=C2\SC(=S)N(CCCC(=O)Nc3nccs3)C2=O)cc1 | -93* | 14% | 5% | 2% | 13%
COc1ccc(Nc2nc(-c3sc(N)nc3C)cs2)cc1 | 139 | -14% | 1% | 21% | ?
CCCOc1ccc(Cc2c(Cl)nc(SC)nc2N(C)C)cc1 | -67* | ? | ? | ? | ?
Cc1ccc2ncnc(NCCC(=O)O)c2c1 | 19 | 11% | 22% | -10% | 12%
COc1ccccc1NC(=O)CSc1oc(-c2ccccc2)nc1S(=O)(=O)c1ccc(C)cc1 | -16 | -25% | ? | ? | .
Cc1ccccc1OCc1nnc(SCC(=O)Nc2ccc3nc(SCC(=O)NC(C)(C)C)sc3c2)n1C | -18 | 35µM* | ? | ? | ?
Cc1cccc(C(=O)Nc2sc3c(c2C(=O)O)CCCC3)c1 | -6 | -10% | ? | 2µM* | ?
O=c1[nH]c(-c2ccccc2)ncc1OCc1ccccc1 | -63* | 14% | 3% | ? | 18%
CCS(=O)(=O)Nc1ccc(C2=NN(C(=O)c3ccco3)C(c3ccc(C)cc3)C2)cc1 (stereo not drawn) | -3 | ? | 16µM* | ? | ?
SMILES | HCMV antiviral | FMDV antiviral | Lassa entry inh | MARV entry inh | HCV inhibitor
COc1ccc(CNC(=O)c2cccc3c(-c4cnn(C)c4)coc23)cc1OC | ? | 16µM* | . | . | .
CC(C)(C)OC(=O)N(CCc1ccccc1)Cc1ccccc1OCc1ccc(NC(=O)C2CCC2)cc1 | ? | -19% | . | . | 0.56µM*
COc1ccc(-n2c(CNC(=O)c3cccc4ccccc34)nnc2SC)cc1 | . | 5% | . | . | .
Cc1ccc2nc3c(cc(C(N)=S)c(=N)n3CCCOC(C)C)c(=O)n2c1 | -19 | 12% | -2% | -28% | 25µM*
CCOC(=O)c1ccc(N2C(=O)c3n[nH]c(-c4cccs4)c3C2c2ccc(Cl)cc2Cl)cc1 (stereo not drawn) | -107* | ? | ? | ? | .
CCCN(CCC)C(=O)Cn1c(=O)n(-c2ccc(CC)cc2)c(=O)c2c3c(sc21)CCC3 | -14 | -16% | 8%[46.1 µM] | 8%[46.1 µM] | .
CCOc1ccc2nc(N3CCCC3C(=O)N3CCC(c4nc5ccccc5o4)CC3)nc(C)c2c1 (stereo not drawn) | . | -6% | . | . | .
COc1ccc2c(c1)CC/C(=C\c1ccc(OC)c(Cn3nc(C)cc3C)c1)C2=O | -9 | ? | ? | ? | 4µM*
O=C(/C=C/c1ccccc1)c1cc(Br)ccc(=O)c1O | -107* | ? | ? | 20µM* | ?
COc1ccc(CNCC(O)(c2ccc(Cl)cc2)c2ccc(Cl)cc2)cc1 | 37 | -17% | ? | ? | ?
O=C(Nc1ccc(N2CCN(C(=O)c3cccs3)CC2)cc1)c1cccc(F)c1 | 35 | 1% | -17%[46.1 µM] | ? | -21%
CC(C)C(=O)OC/C(O)=C(\C#N)c1nc2ccccc2[nH]1 | -65* | 6% | 0%[46.1 µM] | -20%[46.1 µM] | 2%
COc1ccc2c(C)cc(N3CCOCC3)nc2c1 | 17 | 50% | ? | 27% | 25µM*
COc1ccc(N(CC(=O)Nc2cccc(N(C)S(C)(=O)=O)c2)S(=O)(=O)c2ccccc2)cc1Cl | -15 | -20% | -24% | ? | ?
CN(c1ccccc1)S(=O)(=O)c1ccc(NC(=O)c2ccc(F)cc2)cc1 | -26 | ? | ? | 18µM* | ?
CC(C)N1CCc2c(sc(NC(=O)c3ccc(S(=O)(=O)N4CCOCC4)cc3)c2C(N)=O)C1 | -8 | -6% | . | . | -2%
O=[N+]([O-])c1cc2c(cc1/C=N\NS(=O)(=O)c1ccccc1)OCO2 | -84* | . | -28% | ? | 8%
Cn1c(=O)n(C)c2cc(NS(=O)(=O)c3ccc(F)cc3)c(NCc3ccccc3)cc21 | -18 | 48% | -3%[46.1 µM] | 16%[46.1 µM] | .
CC(C)(C)c1cc(C(=O)/C=C/c2ccc(C(=O)O)cc2)cc(C(C)(C)C)c1 | . | 25µM* | . | . | .
Cc1c(Cl)cccc1NC(=O)CCN1C(=O)c2ccccc2Sc2ncccc21 | -26 | 7% | 7%[46.1 µM] | . | .
O=c1c2cc3c(cc2n(Cc2ccc(Cl)cc2)c(=O)n1Cc1nc(-c2ccccc2)no1)OCO3 | -2 | -21% | -5%[46.1 µM] | . | .
CCNc1ncc2nc(-c3ccccc3)c(=O)n(Cc3cccc(OC)c3)c2n1 | . | -7% | . | . | .
CC1CCN(C(=O)c2cccc(NC(=O)c3nsc4ccccc34)c2)CC1 | 61 | 29% | ? | . | .
O=C(CSc1nc(=O)n(CCN2CCOCC2)c2c1CCC2)Nc1ccccc1 | -11 | -11% | 4%[46.1 µM] | . | .
Cc1ccc(C(C)C)c(OCc2nn(CC(=O)c3ccc(Cl)cc3)c3[n+]2CCCCC3)c1 | -112* | 32µM* | ? | ? | ?
COc1ccc(N2CCN(Cc3nc4c(c(=O)[nH]c(=O)n4C)n3Cc3ccccc3C)CC2)cc1 | -5 | -16% | 6%[46.1 µM] | 1%[46.1 µM] | .
Cc1ccccc1OCCn1c(=S)[nH]c2c(N)ncnc21 | -80* | 74% | . | . | 18%
O=C(c1ccc(CS(=O)(=O)c2c(Cl)cccc2Cl)o1)N1CCN(c2ccccn2)CC1 | -66* | ? | . | . | -13%
CN1/C(=C\C=C(C#N)C#N)C(C)(C)c2ccccc21 | -3 | -20% | . | . | 5%

Bioassay records deposited in PubChem BioAssay by National Center for Advancing Translational Sciences (NCATS).
